Growth data for 35 molecules are collected here from PubChem BioAssay (NCI).

“And” between values parts separate entries of the source, which are not always exact repeats. Equal entries are not always repeated. This is part of a sample that, as a whole, favours compounds with a hit. Of some 83,000 tested, about 20% had one in any assay.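 Single-concentration screen, 48 h exposure, 96-well plates. Endpoint: percent growth. Below 10 = active.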 The source made the active and inactive calls.

The assay relates to MDA-MB-468 breast. Briefly: NCI-60 one-dose screen, 48 h (100 = growth as untreated, 0 = no growth, -100 = all killed). As to conditions: 10 µM unless noted.
With `CNCC[C@H](Oc1cccc2ccccc12)c1cccs1`, the growth was 82% (inactive). As for `Cc1ccc(S(=O)(=O)N2CCC(=O)c3ccccc32)cc1`, the figure is 25.7% (inactive); as for `CCN1CCN(CCCN(C[C@H]2Cc3ccccc3CN2)[C@H]2CCCc3cccnc32)CC1`, 87.1% (inactive); as for `CC(C)COCC(CN(Cc1ccccc1)c1ccccc1)N1CCCC1` (stereo not given), 32.7% (inactive). With `COc1ccc(Nc2cc(NC(=O)CNc3cc(OC)c(Cl)c(OC)c3Cl)ncn2)cc1`, the growth was 80.8% (inactive). The figure for `O=C(O)COc1ccc(Cl)c(Cl)c1` is 99.5% (inactive). Consider `O=C1c2nsnc2C(=O)c2c(F)c(F)c(F)c(F)c21`, for which the growth was -50.4% (active). As for `c1ccc([P+](c2ccccc2)(c2ccccc2)c2ccc3c4ccc([P+](c5ccccc5)(c5ccccc5)c5ccccc5)c5cccc(c6cccc2c63)c54)cc1`, the figure is -10.9% (active); as for `O=C(Nc1nc2ccc(C(=O)N3CCN(/C=C/c4ccccc4)CC3)cc2s1)c1ccc(NCCc2ccccc2)c([N+](=O)[O-])c1`, 22.6% (inactive).

In the case of `O=C(NNC(=S)Nc1ccccc1)c1ccccn1`, the growth is 51.2% (inactive). As to `CCCC/C(=C\c1ccc(O)c(O)c1)C(=O)NC(Cc1ccccc1)C(=O)C(=O)NCCc1ccc(OC)cc1` (stereo not given), the growth was 93.2% (inactive). The figure for `COCCN1CCN(Cc2ccc(-c3n[nH]c4c3C(=O)c3c(NC(=O)NN5CCOCC5)cccc3-4)cc2)CC1` is -45.1% (active); for `CCCCCCCC(=O)SCC/C=C/[C@@H]1CC(=O)NCc2cccc(n2)C2=N[C@@](C)(CS2)C(=O)N[C@@H](C(C)C)C(=O)O1` it is 12.4% (inactive); for `CCOc1ccc2c(c1)c(C)cc(C)[n+]2CC` it is 9.85% (active). As for `C=CCSc1nc2ccccc2cc1/C=N/O`, the figure is 82% (inactive); as for `O=C(Nc1cccc(-n2cc(-c3ccncc3)c(-c3ccc(Cl)c(O)c3)n2)c1)c1ccccc1`, 64.1% (inactive); as for `CCN1C(=O)/C(=c2\sc3n(c2=O)C2C(NN=3)N(CC)C(=S)N2CC)c2ccccc21` (stereo not given), 104% (inactive). The figure for `O=C1c2c(c3c4ccc(Br)cc4oc3c3[nH]c4ccccc4c23)C(=O)N1O` is 45.3% (inactive). As to `Nc1ccc(S(=O)(=O)c2ccc(N)cc2)cc1`, the growth is 97.5% (inactive) and 101% (inactive). `COc1ccc(/C=C/c2c(C(=O)/C=C/c3ccc(C(F)(F)F)cc3)c(C)nc3ccccc23)cc1`: the growth was -54.5% (active).

As to `O=C(CSc1nnc(-c2ccc3nc(-c4ccc(Cl)cc4)[nH]c3c2)o1)Nc1ccc(C(=O)/C=C/c2ccc(Cl)cc2)cc1`, the growth is 100% (inactive). As for `O=C(c1ccccc1)[C@H]1[C@@H]2CCCN2[C@]2(C(=O)Nc3ccc(F)cc32)[C@]12C(=O)Nc1ccccc12`, the figure is 96.2% (inactive). On to `Cc1[nH]n(-c2cccc(Cl)c2)c(=O)c1/C=C1\C=c2ccccc2=CC1=O`, for which the growth was 34.5% (inactive). Regarding `Fc1ccc2nc(-c3nc(-c4ccccc4)n4ccccc34)[nH]c2c1`, the growth was -68.1% (active). The figure for `COc1ccc(/C=N/C2=C(C#N)C(c3ccc(OC)cc3)c3ccc4ccccc4c3O2)cc1` (stereo not given) is 38.2% (inactive); for `Cc1c(C)c2c(c(C)c1OCC(=O)O)CC[C@@](C)(CCC[C@@H](C)CCC[C@@H](C)CCCC(C)C)O2` it is 0.25% [50 µM] (active). The figure for `O=C(NNC(=O)N1c2ccccc2C=Cc2ccccc21)c1ccc2ccccc2c1` is 87.7% (inactive).

Regarding `Nc1ccccc1NC(=O)c1ccc(NC(=O)C/C=C/c2cccnc2)cc1`, the growth is -7.27% (active). As for `C[C@H]1[C@H](C)CC[C@]2(C(=O)O)CC[C@]3(C)C(=CC[C@@H]4[C@@]5(C)C/C(=C/c6ccco6)C(=O)C(C)(C)[C@@H]5CC[C@]43C)[C@H]12`, the figure is -38% [100 µM] (active); as for `COc1ccccc1Nc1nc2c(s1)C1=CC[C@H]3[C@@H]4CC[C@H]([C@H](C)CCCC(C)C)[C@@]4(C)CC[C@@H]3[C@@]1(C)CC2`, 113% (inactive). As for `CSc1ccc2c3c(n(C[C@H](O)CO)c(=O)c2c1)-c1ccccc1C3=O`, the figure is 39.8% (inactive); as for `N/C(=N\N=C\c1cc2ccccc2s1)N/N=C/c1cc2ccccc2s1`, 122% (inactive). Take `CC(C)N=C1CCCC1C(=S)SSC(=S)C1CCCC1=NC(C)C` (stereo not given): the growth is 63.6% (inactive). The figure for `Nc1ccc2cc(S(=O)(=O)O)cc(O)c2c1N=Nc1ccc(F)cc1` is 118% (inactive).

Regarding `Nc1nc(N)c2nc(-c3cccc(O)c3)c(-c3cccc(O)c3)nc2n1`, the growth was 10.4% (inactive).
